This excerpt belongs to a sample that is enriched for hits.
LmPK inh: inhibitors of Leishmania mexicana pyruvate kinase | Q27686 | purified LmPK, Kinase-Glo ATP luminescence, 1 h | Potency, µM (series often up to 57.5 µM), without a hit: at the top dose activity change, negative = inhibition, actives largely listed as inhibitors | 290,000 compounds, 0.37% hits; active = well fitted curve in the direction sought with a large enough effect; inconclusive = small, poorly fitted or top-dose-only effect, or another doubt; inactive = no such curve, though single readings can be large; an effect the other way counts as inactive or inconclusive; also: potency is read from the fitted curve at half-maximal effect; % is scaled to controls: 0 for no effect and ±100 for the full control effect
Target sequence (Q27686 whole entry, looked up): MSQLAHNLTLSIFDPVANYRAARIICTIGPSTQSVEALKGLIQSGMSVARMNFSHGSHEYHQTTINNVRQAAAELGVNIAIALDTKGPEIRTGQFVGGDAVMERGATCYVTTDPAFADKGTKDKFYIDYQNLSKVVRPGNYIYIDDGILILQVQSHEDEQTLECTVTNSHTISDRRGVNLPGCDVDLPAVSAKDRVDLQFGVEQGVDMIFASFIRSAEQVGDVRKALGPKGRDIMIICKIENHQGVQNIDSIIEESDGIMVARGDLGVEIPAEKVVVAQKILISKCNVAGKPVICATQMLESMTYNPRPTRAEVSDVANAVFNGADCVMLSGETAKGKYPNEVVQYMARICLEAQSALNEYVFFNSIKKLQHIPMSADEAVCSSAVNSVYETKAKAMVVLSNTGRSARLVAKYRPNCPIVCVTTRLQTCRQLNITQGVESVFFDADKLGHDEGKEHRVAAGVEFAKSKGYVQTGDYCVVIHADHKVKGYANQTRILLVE
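qHTS format; LmPK 0.1 nM; substrates PEP 0.5 mM and ADP 0.1 mM. One-hour room-temperature incubation, then coupled luciferase luminescence; 0.5 nM enzyme wells mark activation.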
NS1 function inh: inhibitors of influenza NS1 protein function. Potency, µM (series often up to 46.1 µM), for inactives: at the top dose activity, positive = more growth. 270,000 compounds, 0.4% hits; also: potency is read from the fitted curve at half-maximal effect; actives are rising curves; nearly all actives have a fitted effect of over 50% in size
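Read-out: OD600 growth recovery of NS1-expressing budding yeast. Cells grown overnight at 30C in -URA glucose medium, washed, resuspended and diluted 1:100 in 2% galactose assay medium, pH 6.0. Same strain lacking NS1 served as positive control.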
CHX counter: counter-screen for Shiga toxin inhibitors: cycloheximide protein synthesis inhibition; cell reporter, cycloheximide protein synthesis inhibition counterscreen; max response, %; 300,000 compounds, 12% hits; AID 2314; in the data active = max response mostly above about 13%, no sharp cut-off; inactive = mostly below about 14%; also: read at 38.3 µM for the half of the compounds with a filed dose; 0% is about no effect
Shiga inhibitor: Shiga toxin inhibition; Vero cells, Shiga toxin protein synthesis inhibition reporter; 290,000 compounds, 9.2% hits; AID 2315; inhibition, % at 38.7 µM; in the data active = inhibition mostly above about 28%, no sharp cut-off; inactive = mostly below about 43%; also: 0% is about no effect
SARS PLP yeast: blocks SARS-CoV papain-like protease in a yeast assay. 330,000 compounds, 0.19% hits. S. cerevisiae expressing SARS-CoV PLpro, growth rescue. Potency, µM (doses to about 32.9 µM), without a hit: at the top dose activity, positive = growth rescue, hits mostly activators; also: potency is read from the fitted curve at half-maximal effect; 0% is about no effect; nearly all actives have a fitted effect of over 55% in size
TbPYK inhibitor: T. brucei pyruvate kinase inhibition; TbPYK enzyme, Kinase-Glo Plus ATP luminescence, 45 min; Potency, µM (highest dose often 76.8 µM), for the others: at the highest dose activity, negative = inhibition, hits mostly inhibitors; Q57TT1; AID 624173; 410,000 compounds, 0.12% hits; active = well fitted curve in the direction sought with a large enough effect; inconclusive = small, poorly fitted or top-dose-only effect, or another doubt; inactive = no such curve, though single readings can be large; an effect the other way counts as inactive or inconclusive; also: potency is read from the fitted curve at half-maximal effect; % is scaled to controls: 0 for no effect and ±100 for the full control effect; nearly all actives have a fitted effect of over 50% in size
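Activity of T. brucei pyruvate kinase was followed by Kinase-Glo Plus luminescence after the enzyme reacted 45 min at room temperature with 130 uM ADP (final) and substrate. Test compounds were added before ADP at multiple concentrations.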
Numbers without * were called inactive; u = inconclusive; x = no result shown; + = active, no number. Unless noted, calls follow the shape of the full dose curve.

SMILES | LmPK inh | NS1 function inh | CHX counter | Shiga inhibitor | SARS PLP yeast | TbPYK inhibitor
CC(Oc1ccccc1)C(=O)Nc1nc2c(s1)C(=O)CC(C)(C)C2 (stereo not drawn) | -3% | -2% | -2 | -6 | 4% | 4%
CC1CCCCC1NC(=S)NC(=O)c1sc2ccccc2c1Cl (stereo not drawn) | 9% | 0% | 12* | -7 | -1% | -8%
CCc1ccc(NC(=S)N2CCCC(C(F)(F)F)C2)cc1 (stereo not drawn) | 6% | x | 16* | 40 | 19% | -2%
COc1ccc2nc3cc(Cl)ccc3c(Nc3ccc(O)c(CN4CCN(C)CC4)c3)c2c1 | x | -3% | x | x | x | 5%
COC(=O)c1sc2cccc(F)c2c1S(=O)(=O)Nc1cc(C)c(Cl)cc1OC | x | x | x | x | x | 4%
CCCOc1cccc(C(=O)N/N=C/c2ccoc2)c1 | -12% | -13% | 31* | 28 | -10% | 0%
Cc1ccc(C2=CC(=O)C[C@H](c3ccc4c(c3)OCO4)C2)cc1 | x | x | x | x | 2% | -2%
COc1ccc(Br)cc1/C=N/N1CCN(Cc2ccccc2)CC1 | -8% | 6% | -1 | -3 | -1% | 0%
CC(=O)N1CCc2cc(C(=O)CN3CCN(c4ccccn4)CC3)ccc21 | 6% | 4% | 37* | 77* | -1% | 0%
O=C(Nc1ccc(Cl)c(Cl)c1)N1CCOCC1 | 0% | -1% | 15 | 37* | -3% | 0%
O=C(Nc1ccccc1)Nc1cccc(NC(=O)Nc2ccccc2)c1F | 1% | 4% | 18* | 47 | -3% | 4%
CCc1nc(Nc2ccc3c(c2)OCO3)c2oc3ccccc3c2n1 | -2% | -24% | 12* | 62* | 2% | -8%
C/C(=N/Nc1ccc(C(=O)O)cc1)c1ccc2c(c1)Nc1ccccc1S2 | x | x | x | x | x | -23%
O=c1c2c([N+](=O)[O-])cc([N+](=O)[O-])cc2sn1Cc1ccccc1 | -6% | -59% | -5 | -3 | -12% | 1.6µM*
O=C(COc1ccc(Br)cc1Cl)NC1CCCCC1 | 2% | 0% | 36* | + | 1% | -4%
CCOC(=O)c1cc(-c2ccccc2)sc1NC(=O)c1ccc(OC)cc1 | -6% | -3% | -1 | -12 | -1% | -26%
O=C(Nc1sc2c(c1C(=O)O)CCCC2)c1cccc(Cl)c1 | -3% | -54% | 50* | 98* | -8% | 1%
CN(C)c1ccc(/C=N/n2c(COc3ccccc3)n[nH]c2=S)cc1 | -11% | -6% | 4 | 2 | 2% | u
O=C(NCCCCCCNC(=O)c1ccncc1)c1ccncc1 | -1% | 3% | -2 | -5 | -5% | 2%
N#Cc1ccc(CN2CC[C@@]3(CCCN(C(=O)c4ccco4)C3)C2)cc1 | x | x | x | x | x | -3%
Cc1ccc(CCNC(=O)c2sc3ncccc3c2-n2cccc2)cc1 | x | x | x | x | x | 2%
COc1ccc(NC(=O)COC(=O)c2ccc3ccccc3n2)cc1 | x | x | x | x | -1% | 4%
CC12CCC(C(=O)N(CSC(=S)N/N=C\c3ccccc3)C1=O)C2(C)C (stereo not drawn) | 2% | u | 1 | 16 | 10µM* | u
COc1cc(/C=N/NC(=O)c2ccccn2)ccc1OC(=O)c1ccc(Br)cc1 | -4% | 9% | 25* | 41 | -2% | -6%
O=C(Nc1cc(C(F)(F)F)ccc1N1CCOCC1)c1ccc2ccccc2n1 | 0% | 2% | 23* | 76 | -5% | 1%
SMILES | LmPK inh | NS1 function inh | CHX counter | Shiga inhibitor | SARS PLP yeast | TbPYK inhibitor
CC(C)CCN1CCN(Cc2nc3c(s2)CCCC3)CC1CCO (stereo not drawn) | 2% | -2% | 1 | -5 | -2% | -7%
Cc1ccc(N=Cc2c(O)c3ccccc3oc2=O)c(C)c1 | -8% | 17% | 30* | 17 | 0% | 8%
CC(=O)Nc1ccc(NC(=O)CSc2nc3ccccc3nc2N2CCCCC2)cc1 | -7% | 6% | 7 | -5 | x | 2%
CCCCc1nn2c(=O)cc(COC(=O)c3ccccc3C)nc2s1 | x | x | x | x | x | 2%
Cc1ccc(C(=O)NCCC(=O)N2CCCC2)cc1 | -3% | 1% | 37* | 41* | -4% | 1%
CCC(=O)NCCCC[C@H](NC(=O)OCc1ccccc1)C(=O)Nc1ccc2c(C)cc(=O)oc2c1 | x | x | -3 | -5 | x | x
O=C(CCc1ccccc1)Nc1ccc(F)cc1F | -11% | 2% | 23* | 67* | -1% | -4%
O=C(COc1ccccc1)Nc1ccncc1Cl | -2% | -8% | 52* | 92* | 6% | 4%
c1ccc(Cn2c(SCc3nc4ccccc4s3)nnc2-c2ccco2)cc1 | 4% | -38% | 10 | 14 | -9% | 28µM*
CC(C)c1ccc(C(CC(=O)O)N2Cc3ccccc3C2=O)cc1 (stereo not drawn) | 0% | 4% | -4 | -13 | 0% | 2%
Cc1cccc(N2CCN(C(=O)CNC(=O)C3CCCCC3)CC2)c1C | x | x | x | x | 2% | 5%
Cc1nnc(NC(=O)c2ccc(S(=O)(=O)C(F)F)cc2)s1 | 1% | 0% | 27* | 36 | -1% | -7%
CC(=O)c1c(C)[nH]c(C(=O)COC(=O)c2ccc(C)s2)c1C | x | x | x | x | 0% | 2%
CCC(C)c1ccc2oc(-c3ccc(NC(=O)c4ncn[nH]4)cc3)nc2c1 (stereo not drawn) | 2% | -7% | 8 | 41* | -7% | 3%
O=C(NCC1CCCO1)c1sc2cc(Cl)ccc2c1Cl (stereo not drawn) | -8% | -14% | 54* | 76* | -16% | -4%
COc1ccc2oc(=O)c(-c3csc(-c4ccc(Br)cc4)n3)cc2c1 | x | x | x | x | x | 0%
COc1ccc(-c2c(C#Cc3ccsc3)c3ccccc3n2C)cc1 | -1% | u | 23* | 39* | -14% | -17%
O=C(NCCC1=CCCCC1)c1cc(S(=O)(=O)N2CCOCC2)ccc1F | x | x | x | x | -1% | -2%
O=C(O/N=C/c1ccc2c(c1)OCO2)c1ccccc1Cl | u | -14% | 55* | 132* | -12% | x
CC(=O)c1ccc(NC(=O)[C@@H]2CCCN2C(=O)OC(C)(C)C)cc1 | 3% | 1% | 51* | 87* | 1% | 4%
Cc1ccc(NC(=O)c2ccc(NC(=O)c3ccccc3)cc2)cc1C | -7% | -72% | 46* | 56* | -5% | -4%
COC(=O)c1ccccc1S(=O)(=O)N1CCC(C(=O)N(C)CCOc2ccccc2)CC1 | x | x | x | x | 5% | 2%
Cc1ccc2c(c1)cc1c(=O)n(CC(=O)NCc3ccccn3)nc(C)n12 | 0% | -6% | -1 | 2 | 2% | -2%
CC(C)c1nc(N2CCN(C(=O)c3ccco3)CC2)c(C#N)c2c1COC(C)(C)C2 | 6% | -33% | -2 | 6 | -2% | 3%
Cc1c(C(=O)Nc2ccc3c(c2)OCCO3)cnn1C | -4% | -8% | 48* | 78* | -1% | 1%
CC(=O)c1cnc2cc(-c3ccccc3)nn2c1C | -2% | u | 43* | 57* | -6% | -7%

Bioassay records: PubChem BioAssay, National Center for Advancing Translational Sciences (NCATS)
